The record followed here is the supplement of paper PMC9177965.

Values joined by “and” are separate entries in the source; they are usually repeats but may differ in a detail not shown here. Equal values may be shown once.

For the first assay, the system named is HT29 RNF43 G659fs (RNF43 659mut, CRISPR-edited). The assay is described as follows: cell viability activity relative to DMSO (negative = inhibition); higher = more viable cells (less growth inhibition). As to conditions: 5 µM; 96 h. How it is done:
(§1)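 Broad Repurposing Library primary screen at a single dose of 5 uM. HT29 sg-Ctrl and HT29 RNF43 G659fs CRISPR-edited isogenic cells were seeded at 2500 cells/well in 384-well plates in duplicate and treated for 96 h. Viability was read by CellTiter-Glo and reported as % activity relative to DMSO, with MG132 as the positive control (negative = growth inhibition).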
In the case of `CN(C)Cc1ccc(S(=O)(=O)n2ccc(/C=C/C(=O)NO)c2)cc1`, the cell viability activity is -72.5%.

As to `O=C(CCCCCCNC(=O)c1cnc(N(c2ccccc2)c2ccccc2)nc1)NO`, the cell viability activity is -34.4%.

Regarding `COc1cc(NC(C)CCCN)c2ncccc2c1` (centres undefined), the cell viability activity was -52.7%.

Take `CN1CCN(c2ccc3nc(-c4c(N)c5c(F)cccc5[nH]c4=O)[nH]c3c2)CC1`: the cell viability activity was -60.6%.

For the compound `CN(C)CCOc1ccc(-c2nc(-c3ccncc3)c(-c3ccc4c(c3)CC/C4=N\O)[nH]2)cc1`, the cell viability activity is -44.3%.

Consider `CNC(=O)c1ccccc1Nc1nc(Nc2ccc3c(c2OC)CCC[C@H](N2CCN(CCO)CC2)C3)ncc1Cl`, for which the cell viability activity was -89.4%.

With `C[C@@H](CN1CC(=O)NC(=O)C1)N1CC(=O)NC(=O)C1`, the cell viability activity is -48.1%.

As to `CNC(=O)c1cccc(-c2ccc3c(N4CCOC[C@@H]4C)nc(N4CCOC[C@@H]4C)nc3n2)c1`, the cell viability activity is -62.5%.

Regarding `COc1cc(Nc2ncc(F)c(Nc3ccc4c(n3)NC(=O)C(C)(C)O4)n2)cc(OC)c1OC`, the cell viability activity is -46.5%.

`C[C@]1(O)C[C@@H](c2nc(-c3ccc4ccc(-c5ccccc5)nc4c3)c3c(N)nccn32)C1`: the cell viability activity is -32.5%.

Regarding `COc1cc(/C=C/C(=O)CC(=O)/C=C/c2ccc(O)c(OC)c2)ccc1O`, the cell viability activity is -87.7%.

In the case of `Cc1cc(OCc2nc(-c3ccccc3Cl)cs2)ccc1OCC(=O)O`, the cell viability activity was -41.6%.

Consider `Cc1cccc(Nc2nc(-c3ccncc3)cs2)c1`, for which the cell viability activity was -85.7%.

Regarding `O=C(c1cn(Cc2cncn2Cc2ccc(Br)cc2)cc1-c1cccc2ccccc12)N1CCOCC1`, the cell viability activity is -42.8%.

In the case of `O=C(O)/C=C/c1ccc(O)c(O)c1`, the cell viability activity is -66.6%.

Regarding `CN(C)CCOc1ccc(-c2nc(-c3ccc4c(c3)CC/C4=N\O)c(-c3ccncc3)[nH]2)cc1`, the cell viability activity was -28.5%.

As to `Cc1cn([C@H]2C[C@H](N=[N+]=[N-])[C@@H](CO)O2)c(=O)[nH]c1=O`, the cell viability activity is -29%.

In the case of `CCn1c(=O)c(-c2cc[nH]n2)cc2c(C)nc(N)nc21`, the cell viability activity was -54.4%.

Take `COc1cc2ncnc(Sc3nnc(C)s3)c2cc1OC`: the cell viability activity was -29.5%.

Take `CO[C@H]1/C=C\C=C(/C)C(=O)NC2=CC(=O)C(NCCN(C)C)=C(C[C@@H](C)C[C@H](OC)[C@H](O)[C@@H](C)/C=C(\C)[C@@H]1OC(N)=O)C2=O`: the cell viability activity was -93.9% and -91.4%.

Regarding `CNC(=O)c1nn(C)c2c1C(C)(C)Cc1cnc(Nc3ccc(N4CCN(C)CC4)cc3)nc1-2`, the cell viability activity is -66.2%.

For `CC(=O)OC1CC2CCC1(C)C2(C)C` (centres undefined), the cell viability activity is -28.1%.

As for `COc1cc(OC)c(/C=C/S(=O)(=O)Cc2ccc(OC)c(NCC(=O)O)c2)c(OC)c1`, the cell viability activity was -58.2%.

Consider `Cn1cnc2c(F)c(Nc3ccc(Br)cc3F)c(C(=O)NOCCO)cc21`, for which the cell viability activity was -75.9%.

Turning to `CC(=O)N1CCN(CCOc2ccc(C3CCN(C4=Nn5c(nnc5C(F)(F)F)CC4)CC3)cc2)CC1`, the cell viability activity is -32.3%.

Turning to `Cc1nc2ccccc2n1Cc1ccc(Cl)cc1`, the cell viability activity was -60.5%.

As for `CCCCCCCCCc1ccc(OCCOCCOCCOCCOCCOCCOCCOCCOCCO)cc1`, the cell viability activity was -55.9%.

In the case of `N#CC1(c2ccc(NC(=O)c3cccnc3NCc3ccncc3)cc2)CCCC1`, the cell viability activity was -45.5%.

Turning to `Cc1cc(-c2ccc(/N=N/c3ccc4c(S(=O)(=O)O)cc(S(=O)(=O)O)c(N)c4c3O)c(C)c2)ccc1/N=N/c1ccc2c(S(=O)(=O)O)cc(S(=O)(=O)O)c(N)c2c1O`, the cell viability activity is -43.7%.

As for `CCCCc1oc2ccc(NS(C)(=O)=O)cc2c1C(=O)c1ccc(OCCCN(CCCC)CCCC)cc1`, the cell viability activity is -96.2%.

For the compound `C[C@]12CC[C@@H]3c4ccc(O)cc4C[C@@H](CCCCCCCCC[S+]([O-])CCCC(F)(F)C(F)(F)F)[C@H]3[C@@H]1CC[C@@H]2O` (some centres undefined), the cell viability activity is -38.7%.

With `O=[N+]([O-])c1ccccc1S(=O)(=O)NCC1CCC(CNCC2CCc3ccccc3C2)CC1` (centres undefined), the cell viability activity was -63.8%.

Consider `O=C(c1ccc(-c2ccc(Cl)cc2)o1)N(Cc1ccccn1)c1ccc(N2CCNCC2)cc1`, for which the cell viability activity was -45.7%.

Regarding `COc1ncc(-c2ccc3nccc(-c4ccnnc4)c3c2)cc1NS(=O)(=O)c1ccc(F)cc1F`, the cell viability activity is -93.8%.

For the compound `CC(C)[C@](O)(c1ccc2cc(OC(F)F)c(OC(F)F)cc2c1)c1c[nH]nn1`, the cell viability activity was -54.8%.

In the case of `COc1cccc2c1C(=O)c1c(O)c3c(c(O)c1C2=O)C[C@@](O)(C(C)=O)C[C@@H]3O[C@H]1C[C@H](N)[C@H](O)[C@H](C)O1`, the cell viability activity was -97.7% and -94% and -93.6%.

Turning to `Nc1nc(=S)c2ncn([C@@H]3O[C@H](CO)[C@@H](O)[C@H]3O)c2[nH]1`, the cell viability activity was -80.3%.

The test system of a further assay is HT29 sg-Ctrl (RNF43 wildtype). The assay is described as above. As to conditions: 5 µM; 96 h. On the procedure: as §1
As for `CN(C)Cc1ccc(S(=O)(=O)n2ccc(/C=C/C(=O)NO)c2)cc1`, the cell viability activity is -64.6%.

Regarding `O=C(CCCCCCNC(=O)c1cnc(N(c2ccccc2)c2ccccc2)nc1)NO`, the cell viability activity is -45.9%.

On to `COc1cc(NC(C)CCCN)c2ncccc2c1` (centres undefined), for which the cell viability activity is -22.4%.

`CN1CCN(c2ccc3nc(-c4c(N)c5c(F)cccc5[nH]c4=O)[nH]c3c2)CC1`: the cell viability activity was -77.6%.

Take `CN(C)CCOc1ccc(-c2nc(-c3ccncc3)c(-c3ccc4c(c3)CC/C4=N\O)[nH]2)cc1`: the cell viability activity is -45.8%.

For `CNC(=O)c1ccccc1Nc1nc(Nc2ccc3c(c2OC)CCC[C@H](N2CCN(CCO)CC2)C3)ncc1Cl`, the cell viability activity is -85.5%.

`C[C@@H](CN1CC(=O)NC(=O)C1)N1CC(=O)NC(=O)C1`: the cell viability activity was -44.6%.

Take `CNC(=O)c1cccc(-c2ccc3c(N4CCOC[C@@H]4C)nc(N4CCOC[C@@H]4C)nc3n2)c1`: the cell viability activity is -42.8%.

For the compound `COc1cc(Nc2ncc(F)c(Nc3ccc4c(n3)NC(=O)C(C)(C)O4)n2)cc(OC)c1OC`, the cell viability activity is -37.3%.

Turning to `C[C@]1(O)C[C@@H](c2nc(-c3ccc4ccc(-c5ccccc5)nc4c3)c3c(N)nccn32)C1`, the cell viability activity is -26.2%.

For `COc1cc(/C=C/C(=O)CC(=O)/C=C/c2ccc(O)c(OC)c2)ccc1O`, the cell viability activity was -84.2%.

Consider `Cc1cc(OCc2nc(-c3ccccc3Cl)cs2)ccc1OCC(=O)O`, for which the cell viability activity is -31.1%.

`Cc1cccc(Nc2nc(-c3ccncc3)cs2)c1`: the cell viability activity was -55.8%.

In the case of `O=C(c1cn(Cc2cncn2Cc2ccc(Br)cc2)cc1-c1cccc2ccccc12)N1CCOCC1`, the cell viability activity was -38.5%.

As for `O=C(O)/C=C/c1ccc(O)c(O)c1`, the cell viability activity is -80.2%.

`CN(C)CCOc1ccc(-c2nc(-c3ccc4c(c3)CC/C4=N\O)c(-c3ccncc3)[nH]2)cc1`: the cell viability activity was -37.9%.

Take `Cc1cn([C@H]2C[C@H](N=[N+]=[N-])[C@@H](CO)O2)c(=O)[nH]c1=O`: the cell viability activity was -2.51%.

As to `CCn1c(=O)c(-c2cc[nH]n2)cc2c(C)nc(N)nc21`, the cell viability activity was -42.2%.

For the compound `COc1cc2ncnc(Sc3nnc(C)s3)c2cc1OC`, the cell viability activity was 14.6%.

`CO[C@H]1/C=C\C=C(/C)C(=O)NC2=CC(=O)C(NCCN(C)C)=C(C[C@@H](C)C[C@H](OC)[C@H](O)[C@@H](C)/C=C(\C)[C@@H]1OC(N)=O)C2=O`: the cell viability activity is -92.1% and -90.4%.

`CNC(=O)c1nn(C)c2c1C(C)(C)Cc1cnc(Nc3ccc(N4CCN(C)CC4)cc3)nc1-2`: the cell viability activity is -74.1%.

On to `CC(=O)OC1CC2CCC1(C)C2(C)C` (centres undefined), for which the cell viability activity was -26.5%.

On to `COc1cc(OC)c(/C=C/S(=O)(=O)Cc2ccc(OC)c(NCC(=O)O)c2)c(OC)c1`, for which the cell viability activity was -54.8%.

On to `Cn1cnc2c(F)c(Nc3ccc(Br)cc3F)c(C(=O)NOCCO)cc21`, for which the cell viability activity is -82.9%.

With `CC(=O)N1CCN(CCOc2ccc(C3CCN(C4=Nn5c(nnc5C(F)(F)F)CC4)CC3)cc2)CC1`, the cell viability activity is -33.7%.

Turning to `Cc1nc2ccccc2n1Cc1ccc(Cl)cc1`, the cell viability activity is -39.4%.

Regarding `CCCCCCCCCc1ccc(OCCOCCOCCOCCOCCOCCOCCOCCOCCO)cc1`, the cell viability activity was -22.3%.

Turning to `N#CC1(c2ccc(NC(=O)c3cccnc3NCc3ccncc3)cc2)CCCC1`, the cell viability activity is -22.7%.

Take `Cc1cc(-c2ccc(/N=N/c3ccc4c(S(=O)(=O)O)cc(S(=O)(=O)O)c(N)c4c3O)c(C)c2)ccc1/N=N/c1ccc2c(S(=O)(=O)O)cc(S(=O)(=O)O)c(N)c2c1O`: the cell viability activity was -20.4%.

Consider `CCCCc1oc2ccc(NS(C)(=O)=O)cc2c1C(=O)c1ccc(OCCCN(CCCC)CCCC)cc1`, for which the cell viability activity is -91.7%.

As for `C[C@]12CC[C@@H]3c4ccc(O)cc4C[C@@H](CCCCCCCCC[S+]([O-])CCCC(F)(F)C(F)(F)F)[C@H]3[C@@H]1CC[C@@H]2O` (some centres undefined), the cell viability activity is -38.5%.

On to `O=[N+]([O-])c1ccccc1S(=O)(=O)NCC1CCC(CNCC2CCc3ccccc3C2)CC1` (centres undefined), for which the cell viability activity is -61.4%.

For `O=C(c1ccc(-c2ccc(Cl)cc2)o1)N(Cc1ccccn1)c1ccc(N2CCNCC2)cc1`, the cell viability activity was -21.3%.

As to `COc1ncc(-c2ccc3nccc(-c4ccnnc4)c3c2)cc1NS(=O)(=O)c1ccc(F)cc1F`, the cell viability activity is -89.3%.

Take `CC(C)[C@](O)(c1ccc2cc(OC(F)F)c(OC(F)F)cc2c1)c1c[nH]nn1`: the cell viability activity worked out at 9.17%.

`COc1cccc2c1C(=O)c1c(O)c3c(c(O)c1C2=O)C[C@@](O)(C(C)=O)C[C@@H]3O[C@H]1C[C@H](N)[C@H](O)[C@H](C)O1`: the cell viability activity is -96.9% and -95.8% and -96%.

Take `Nc1nc(=S)c2ncn([C@@H]3O[C@H](CO)[C@@H](O)[C@H]3O)c2[nH]1`: the cell viability activity is -76.6%.
